Data published in PubChem BioAssay (NCI).
Compounds without any hit were thinned out: in the full panel of roughly 83,000, 20% have a hit.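 A percent growth of 40 corresponds to 60% growth inhibition; 0 means no net growth; -100 means all cells died. Active threshold: below 10.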 Values without a mark were called inactive. Calls of active or inactive are those of the source.

test system: K-562 leukemia; test: NCI-60 one-dose screen, 48 h (100 = growth as untreated, 0 = no growth, -100 = all killed); details: 10 µM unless noted

| Compound | growth |
| --- | --- |
| CCCCC1COc2cccc3c(SCC(=O)N(C)c4cccc(Cl)c4)cc[n+]1c23 (stereo not drawn) | 97.8% |
| COc1ccc(-c2c(N)n[nH]c2-c2ccccc2O)cc1OC | 87.2% |
| CCOC(=O)c1sc(-c2ccc(OS(=O)(=O)c3ccc(C(C)(C)C)cc3)c(C=O)c2)nc1C | 16.1% |
| Cc1nc(Nc2ccc(NC(=S)Nc3ccccc3)cc2)nc2nc(Nc3ccc(S(=O)(=O)O)cc3)[nH]c(=O)c12 | 71% |
| COc1ccc(/C=C2\COc3ccc(O)cc3C2=O)c(OC)c1 | 12.4% |
| COc1ccc(/C(C)=C(\c2ccc(Cl)cc2)c2ccc(OCCCN(C)C)cc2)cc1F | -0.587% (active) |
| Cc1nc(Nc2ccc(NC(=S)Nc3ccccc3)cc2)c2ccccc2n1 | 78.5% |
| C=C1C(=O)O[C@H]2[C@H]1CC/C(COC(=O)/C=C\C(=O)NCc1ccc(Cn3c(=O)sn(-c4ccc(OC)cc4)c3=O)cc1)=C\CC[C@@]1(C)O[C@@H]21 | 0.146% (active) |
| CN(C)CCn1cc(-c2ccc3c(Nc4ccc(CC(=O)Nc5cccc(F)c5)cc4)ncnc3c2)cn1 | -29.2% [30 µM] (active) |
| COc1cc(/C=C/c2nc(Nc3ccc(S(=O)(=O)Nc4cc(C)on4)cc3)c3ccccc3n2)ccc1O | 17.8% |
| COc1ccc(/C(C)=C(\c2ccc(Cl)cc2)c2ccc(OCCN3CCCC3)cc2)cc1F | -1.68% (active) |
| Cc1nc(Nc2ccc(S(=O)(=O)Nc3cc(C)on3)cc2)c2ccccc2n1 | 99.9% |
| COc1ccc(OC)c(/C=C2\COc3ccc(O)cc3C2=O)c1 | 9.33% (active) |
